Test [1] in a line: qHTS assay for small molecule disruptors of the mitochondrial membrane potential - 1 hr assay (AID 651754; calls by dose curve; note: nearly all actives have a fitted effect of over 35% in size; note: potency is the fitted concentration of half-maximal effect). Put shortly: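 Mitochondrial potential in living HepG2 cells after 1 hr compound treatment at 37C was read with Mito-MPS dye added for a further 30 min. Red aggregate and green monomer fluorescence were measured; loss of potential leaves dye as cytoplasmic monomers.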
Test [2] in a line: qHTS assay for small molecule disruptors of the mitochondrial membrane potential - 5 hr assay (AID 651755; calls by dose curve; note: nearly all actives have a fitted effect of over 40% in size; note: potency is the fitted concentration of half-maximal effect). The method, boiled down:
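Membrane-potential dye readout: red aggregate (540 ex/590 em) versus green monomer (490 ex/535 em) fluorescence after 30 min dye loading, following 5 hr compound exposure at 37C of overnight-plated HepG2 cells.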

The target in test [3] is Tumor necrosis factor (Homo sapiens) (UniProt P01375). The experiment in a line: qHTS assay to identify small molecules that stimulate Tumor Necrosis Factor-alpha (TNF-alpha) secretion (AID 651757; active = well fitted curve in the direction sought with a large enough effect in the signal ratio; the % refers to the signal ratio; note: 0% is about no effect). The method, boiled down: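 Secreted TNF-alpha quantified by TR-FRET sandwich of two labeled anti-TNF-alpha antibodies, incubated 3 hr at room temperature. Preceded by 17 hr, 37 C compound treatment of THP-1 cells at 3000 cells/well.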
Background: Quantitative high-throughput screening tests each substance at several concentrations.

Test [4] in a line: qHTS assay to identify small molecules that stimulate interleukin-8 (IL-8) secretion (AID 651758; active = well fitted activation curve with a large enough effect in the signal ratio; the % refers to the signal ratio; note: potency is the fitted concentration of half-maximal effect; for activation: 0% is about no effect). Put shortly:
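Secreted IL-8 measured homogeneously by TR-FRET (two labelled anti-IL-8 antibodies, 1-3 h at room temperature) after a 16 h, 37 C compound treatment of THP-1 cells at 2000 cells/well.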

Test [5] can be described thus: qHTS assay for environmental chemicals that activate the Aryl hydrocarbon Receptor (AhR) signaling pathway (AID 651777). For activation: % of control where 0% means no effect. Note: nearly all actives have a fitted effect of over 15% in size. Note: potency is the fitted concentration of half-maximal effect. To be noted: 1A2-DRE human hepatoma cells, luciferase, 24 h; activation: stronger effect = higher value. The method, boiled down: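 Luminescence read-out: One-Glo added for 30 min at RT after 24 hr compound treatment (37 C, 5% CO2) of human hepatoma cells expressing a DRE/CYP1A2 promoter–luciferase reporter; increased signal indicates AhR activation.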

Test [6] deals with Peroxisome proliferator-activated receptor alpha (Homo sapiens) (UniProt Q07869). In words: qHTS assay for small molecule agonists of the peroxisome proliferator-activated receptor alpha (PPARalpha) signaling pathway (AID 651778). Note: % of control where 0% means no effect. Particulars: PathHunter PPARalpha complementation, chemiluminescence, 6 h; stronger effect = higher value. The method, boiled down: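 Chemiluminescence from complemented enzyme reported PPARalpha activation in cells after 6 hr of compound treatment at 37 C. The detection reagent was incubated for 60 min at room temperature, and compounds were scored as agonists.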

Test [7] addresses Nuclear receptor ROR-gamma (Homo sapiens) (UniProt P51449). In words: qHTS assay for small molecule antagonists of the retinoid-related orphan receptor gamma (ROR-gamma) signaling pathway (AID 651802). Note: nearly all actives have a fitted effect of over 60% in size. Note: potency is the fitted concentration of half-maximal effect. The method, boiled down: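 Luminescence (One-Glo, 30 min RT) measured 16 h after compound addition and doxycycline induction at 37C. Reporter: RORE-luciferase under TET-inducible ROR-gamma in CHO cells.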

In test [8] the target is Arylsulfatase A (Homo sapiens) (UniProt P15289). The experiment in a line: qHTS screen for enhancers of Arylsulfatase A (ASA1): LOPAC Validation Assay (AID 720538). Note: 0% is about no effect. Put shortly:
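Read-out: fluorescence at Ex=525/Em=598 nm after 1N NaOH final stop. Patient fibroblasts carrying ASA-I179S had 48h compound exposure, then 14h room-temperature pNCS hydrolysis (0.5mM final) in lysis buffer. Signal increase = enhanced activity.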

Test [9] in a line: qHTS for compounds that reverse cellular toxicity of Amyloid beta (A-beta) peptide in yeast: LOPAC Validation Assay (AID 720559).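 Note: plate controls were DMSO for no effect and equimolar ferric chloride plus clioquinol rescue for full effect.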 Put shortly: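 OD600 growth readout after 48 hr at 30 C; A-beta-toxic yeast plus pinned compounds in medium. Normalization: DMSO = negative, equimolar FeCl3 + clioquinol = positive.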
The nature of test [10]: qHTS for Activators of Parkin Expression: LOPAC Validation Assay (NLuc Reporter) (AID 720572). The method, boiled down: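 Compound effects on Parkin promoter activity were measured as NanoLuc luminescence after 24 h at 37 C. The neuronal reporter line also carried FLuc, which was read first. LOPAC compounds were tested at 7 concentrations, with normalization to DMSO (0%) and positive control (100%).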

Structures are written as SMILES. Several values for one entry are separate records, joined by “and”; a condition that tells them apart may be missing. Equal values may be shown once. Records with an inconclusive call do not appear. The source holds several records for some structures; these can differ, active in one and inactive in another. Activity calls are given as the source filed them. Unless noted, calls come from the whole dose curve; as a rule, active = well fitted curve in the direction sought with a large enough effect; inconclusive = small, poorly fitted or top-dose-only effect, or another doubt; inactive = no such curve, though single readings can be large; an effect the other way counts as inactive or inconclusive.

Sequence of Peroxisome proliferator-activated receptor alpha (Homo sapiens) (Q07869 whole entry, looked up): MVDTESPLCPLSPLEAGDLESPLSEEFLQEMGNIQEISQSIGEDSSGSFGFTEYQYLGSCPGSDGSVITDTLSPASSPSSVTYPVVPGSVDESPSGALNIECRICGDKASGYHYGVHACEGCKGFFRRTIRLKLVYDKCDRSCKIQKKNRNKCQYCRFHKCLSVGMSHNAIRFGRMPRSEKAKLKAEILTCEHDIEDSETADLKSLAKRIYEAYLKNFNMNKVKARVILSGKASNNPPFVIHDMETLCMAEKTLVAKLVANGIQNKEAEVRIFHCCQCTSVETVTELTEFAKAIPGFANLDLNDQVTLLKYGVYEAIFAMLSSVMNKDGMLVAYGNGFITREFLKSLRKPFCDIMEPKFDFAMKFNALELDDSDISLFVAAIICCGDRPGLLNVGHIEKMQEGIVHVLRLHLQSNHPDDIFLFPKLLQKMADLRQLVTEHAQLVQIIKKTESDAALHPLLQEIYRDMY
Sequence of Tumor necrosis factor (Homo sapiens) (P01375 whole entry, looked up): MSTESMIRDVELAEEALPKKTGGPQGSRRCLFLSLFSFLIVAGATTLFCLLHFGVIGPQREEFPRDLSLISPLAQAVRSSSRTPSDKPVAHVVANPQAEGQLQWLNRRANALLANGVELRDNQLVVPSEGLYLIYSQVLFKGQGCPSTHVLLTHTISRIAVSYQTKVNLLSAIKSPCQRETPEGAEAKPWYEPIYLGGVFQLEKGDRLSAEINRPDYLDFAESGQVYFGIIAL
Sequence of Nuclear receptor ROR-gamma (Homo sapiens) (P51449 whole entry, looked up): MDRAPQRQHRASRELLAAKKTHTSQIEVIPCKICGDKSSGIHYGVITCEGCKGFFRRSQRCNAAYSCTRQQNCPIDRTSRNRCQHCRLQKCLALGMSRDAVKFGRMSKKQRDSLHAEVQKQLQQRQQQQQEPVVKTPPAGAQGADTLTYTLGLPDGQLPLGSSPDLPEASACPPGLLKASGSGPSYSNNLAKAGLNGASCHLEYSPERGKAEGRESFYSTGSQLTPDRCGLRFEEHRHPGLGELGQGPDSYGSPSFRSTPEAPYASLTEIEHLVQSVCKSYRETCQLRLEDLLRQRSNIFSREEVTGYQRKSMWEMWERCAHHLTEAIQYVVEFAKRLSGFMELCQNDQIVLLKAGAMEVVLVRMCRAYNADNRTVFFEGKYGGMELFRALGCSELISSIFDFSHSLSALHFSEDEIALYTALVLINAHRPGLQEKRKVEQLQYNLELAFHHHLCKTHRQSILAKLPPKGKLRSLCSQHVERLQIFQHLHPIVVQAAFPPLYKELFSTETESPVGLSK
Sequence of Arylsulfatase A (Homo sapiens) (P15289 whole entry, looked up): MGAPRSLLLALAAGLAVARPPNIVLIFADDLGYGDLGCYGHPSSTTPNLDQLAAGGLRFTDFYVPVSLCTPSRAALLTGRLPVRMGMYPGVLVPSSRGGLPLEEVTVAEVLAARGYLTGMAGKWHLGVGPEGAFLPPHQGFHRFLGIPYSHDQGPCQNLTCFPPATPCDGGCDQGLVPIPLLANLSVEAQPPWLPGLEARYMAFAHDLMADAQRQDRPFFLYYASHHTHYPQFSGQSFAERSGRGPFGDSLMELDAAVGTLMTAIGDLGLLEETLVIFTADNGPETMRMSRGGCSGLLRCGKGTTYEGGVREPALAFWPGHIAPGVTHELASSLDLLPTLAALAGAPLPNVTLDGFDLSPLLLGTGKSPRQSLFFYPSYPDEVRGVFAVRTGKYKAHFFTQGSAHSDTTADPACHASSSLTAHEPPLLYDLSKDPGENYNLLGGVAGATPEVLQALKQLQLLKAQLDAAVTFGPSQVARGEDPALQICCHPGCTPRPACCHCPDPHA

Turning to `CC(C)CCON=O`, the Potency result in [1], in [2], in [4] and in test [7] was “inactive” throughout. Further, the outcome in test [3] was inactive. Besides, in test [5], the activation is -0.695% (inactive). Moreover, the max response in test [6] is -0.247% (inactive).
With `CC(C)(C)c1cc(O)ccc1O`, the Potency result in test [1] and in test [2] was “inactive” throughout. In test [3], the molecule was called inactive. The Potency result is “inactive and 66.8 µM (active)” in test [4]; 16.8 µM (active) and 29.8 µM (active) in test [7]. In addition, the activation in test [5] was 12.6% (inactive) and 10.4% (inactive). In test [6], the max response is -2.46% (inactive) and -4.08% (inactive) and -1.53% (inactive).
Turning to `ClCC1CO1` (configuration not stated), the Potency entry in test [1], in test [2], in [4] and in test [7] was “inactive” each time. The molecule was called inactive in [3]. In addition, the activation in [5] is -0.99% (inactive). For the same molecule, the max response in test [6] is -4.69% (inactive).
Turning to `[Cl-].[Cl-].[Hg+2]`, in [2], the Potency result is “inactive”. Besides, in test [5], the activation was 1.68% (inactive). Besides, in test [6], the max response was -13.7% (inactive). Also, the Potency in test [7] was 1.06 µM (active).
As for `NNC(N)=O`, the Potency result in test [1], in [2], in test [7], in test [8] and in [10] was “inactive” in each case. The call in [3] and in test [9] was inactive. Also, the activation in test [5] was 0.598% (inactive). In addition, the max response in test [6] is -2.31% (inactive).
In the case of `Oc1cc(Cl)c(Cl)cc1Cl`, the Potency was 47.3 µM (active) in test [1], 47.3 µM (active) in [2] and 23.7 µM (active) in [7]. Moreover, in test [5], the activation is 3.21% (inactive) and 2.24% (inactive). In addition, in [6], the max response is -3.77% (inactive) and 0.0897% (inactive).
With `C[C@H]1CCC[C@H](O)CCCCCc2cc(O)cc(O)c2C(=O)O1`, the Potency in test [1] was 33.5 µM (active); in test [2], 37.6 µM (active); in [7] it was 42.2 µM (active). For the same molecule, in [3], the result was inactive. Further, the activation in test [5] was -1.64% (inactive). Moreover, the max response in [6] is -2.71% (inactive).
Consider `COC1=CC(=O)O[C@@H](/C=C/c2ccccc2)C1`, for which the Potency entry in [1], in test [2] and in test [7] was “inactive” throughout. The call in [3] was inactive. The activation in test [5] is 1.75% (inactive). In addition, in [6], the max response is -0.906% (inactive).
Turning to `O=C/C=C/c1ccccc1`, the Potency result in test [1], in test [2] and in test [7] was “inactive” throughout. Besides, in test [3], the call was inactive. For the same molecule, in [5], the activation was 2.17% (inactive) and 1.64% (inactive). In addition, the max response in test [6] was 0.173% (inactive) and 5.71% (inactive).
As for `CCOP(=O)(OCC)O/C(=C/Cl)c1ccc(Cl)cc1Cl`, in test [5], the Potency was 50.1 µM (active) and the activation is 3.76% (inactive). In addition, in test [6], the max response was -3.2% (inactive) and -2.2% (inactive).
Turning to `S=C=S`, the Potency result in test [1], in test [2], in test [4] and in test [7] was “inactive” in each case. In addition, the outcome in test [3] was inactive. For the same molecule, in test [5], the activation was 0.646% (inactive). The max response in test [6] is -4.15% (inactive).
For `C[C@H]1CC[C@@H]2[C@@H](C)[C@H]3[C@H](C[C@H]4[C@@H]5CC=C6CC(O[C@@H]7O[C@H](CO)[C@H](O)[C@H](O[C@@H]8O[C@H](CO)[C@@H](O)[C@H](O)[C@H]8O)[C@H]7O[C@H]7O[C@@H](C)[C@H](O)[C@@H](O)[C@H]7O)CC[C@]6(C)[C@H]5CC[C@]34C)N2C1` (some centres not stated), the Potency is 33.5 µM (active) in [1], 33.5 µM (active) in test [2] and 13.3 µM (active) in test [7]. In addition, the molecule was called inactive in [3]. For the same molecule, in test [5], the activation was -8.71% (inactive). In addition, the max response in [6] is -0.952% (inactive).
Regarding `Clc1ccccc1Cl`, the Potency entry in test [1], in test [2] and in test [7] was “inactive” in each case. Further, the molecule was called inactive in [3]. Besides, in test [5], the activation was -0.403% (inactive). Moreover, the max response in [6] is -2.32% (inactive).
For the molecule `O=CC=O`, the Potency result in test [1], in test [2] and in test [7] was “inactive” in each case. In addition, the result in test [3] was inactive. Moreover, the activation in [5] was -1.42% (inactive). In test [6], the max response was -5.03% (inactive).
As to `CCOC(=O)c1ccccc1C(=O)OCC`, the result in test [3] was inactive. For the same molecule, the Potency result in test [4] and in [7] was “inactive” in each case. In test [6], the max response is 0.572% (inactive) and -3.94% (inactive) and -0.67% (inactive).
With `ClC=C(Cl)Cl`, the Potency entry in test [1], in test [2] and in [7] was “inactive” in each case. For the same molecule, the result in test [3] was inactive. Moreover, the activation in [5] is 3.37% (inactive) and -2.62% (inactive). Moreover, the max response in test [6] was -8.59% (inactive) and -1.74% (inactive).
In the case of `O=c1[nH]c(=O)n(Cl)c(=O)n1Cl`, in test [5], the activation is -2.06% (inactive). Besides, in test [6], the max response is 3.21% (inactive).
For the molecule `CC(C)Nc1ccc(Nc2ccccc2)cc1`, the Potency in [2] is 59.6 µM (active). Besides, in test [6], the max response was -3.2% (inactive).
On to `COCC(C)N(C(=O)CCl)c1c(C)csc1C` (configuration not stated), for which the activation in test [5] was -1.87% (inactive). The max response in test [6] is -3.83% (inactive).
With `O=C1CCO1`, the Potency entry in test [1], in [2] and in [7] was “inactive” in each case. In addition, in [3], the molecule was classed as inactive. Moreover, in [5], the activation was 1.44% (inactive). In addition, the max response in test [6] is -1.17% (inactive).
Turning to `COc1ccc2c(c1OC)C(=O)OC2C1c2cc3c(cc2CCN1C)OCO3` (configuration not stated), the Potency entry in test [1], in [2], in [4] and in test [7] was “inactive” each time. In test [3], the molecule was called inactive. Also, the activation in test [5] was 0.0911% (inactive). Also, in test [6], the max response is -0.464% (inactive).
Consider `[O]=[Cd]`, for which the Potency result in test [1], in test [2] and in [7] was “inactive” each time. In test [3], the call was inactive. For the same molecule, in [5], the activation is 0.231% (inactive). Besides, in test [6], the max response is -1.92% (inactive).
For `O=[N+]([O-])c1ccccc1`, the Potency result in test [1], in [2] and in test [7] was “inactive” each time. The outcome in test [3] was inactive. Moreover, the activation in test [5] is -1.49% (inactive) and 0.199% (inactive). The max response in test [6] is 0.135% (inactive) and -4.33% (inactive).
As to `O=C(O)C(Cl)(Cl)Cl`, the Potency result in [1], in test [2], in [4] and in test [7] was “inactive” each time. Moreover, the outcome in test [3] was inactive. Besides, the max response in test [6] is 3.26% (inactive) and -0.682% (inactive).

These data come from PubChem BioAssay (NCATS).
